Laboratory results published in the supplement of paper PMC10849652.
About 8,800 targets were measured; listed, in parts, are those with a hit and a random draw of the rest. About 0.5% of all pairs of compound and target were hits. A number with no mark means an inactive call.

Tests used:
Assay in all cases: log2 fold change, soluble protein after heating vs DMSO (PISA); higher = thermal stabilisation; K562 lysate, 10 uM; active = over 0.2 and 3.5 SD of the protein, either way, in both replicates (recomputed)
nilotinib = compound: Cc1cn(-c2cc(NC(=O)c3ccc(C)c(Nc4nccc(-c5cccnc5)n4)c3)cc(C(F)(F)F)c2)cn1 [nilotinib]
How it was run: (§1)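 To prepare the extract, K562 pellets were dounce-homogenised in PBS pH 7.4 with 1 mM MgCl2, giving crude material at 1 mg/mL protein. This was treated with 10 μM compound for 30 min, then heated in aliquots for 3 min over 48°C-58°C before pooling and addition of NP-40 to 0.5% at 4°C. Centrifugation at 21,000xg for 90 min left soluble protein in the supernatant, which TMTpro 16plex LC-MS/MS quantified with equalised channel sums. Results are log-two fold changes in thermal stability compared with solvent controls, from duplicates.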

[1] = compound: Cc1nc(Nc2n[nH]c3c2CN(C(=O)N[C@H](CN(C)C)c2ccccc2)C3(C)C)c2sccc2n1
How it was run: as §1

dasatinib = compound: Cc1nc(Nc2ncc(C(=O)Nc3c(C)cccc3Cl)s2)cc(N2CCN(CCO)CC2)n1 [dasatinib]
How it was run: as §1

[2] = compound: Cc1ncc(-c2ccnc(Nc3ccc(S(C)(=O)=O)cc3)n2)n1C(C)C
How it was run: as §1

[3] = compound: Cn1cc(-c2ccc3c(c2)CCN3C(=O)Cc2cccc(C(F)(F)F)c2)c2c(N)ncnc21
How it was run: as §1

quisinostat = compound: Cn1cc(CNCC2CCN(c3ncc(C(=O)NO)cn3)CC2)c2ccccc21 [quisinostat]
How it was run: as §1

tipifarnib = compound: Cn1cncc1[C@@](N)(c1ccc(Cl)cc1)c1ccc2c(c1)c(-c1cccc(Cl)c1)cc(=O)n2C [tipifarnib]
How it was run: as §1

[4] = compound: NC(=O)Nc1cc(-c2cccc(F)c2)sc1C(=O)N[C@H]1CCCNC1
How it was run: as §1

[5] = compound: NC(=O)c1cnc(N[C@@H]2CCCC[C@@H]2N)nc1Nc1cccc(-n2nccn2)c1
How it was run: as §1

[6] = compound: NC1(c2ccc(-c3nc4ccn5c(=O)[nH]nc5c4cc3-c3ccccc3)cc2)CCC1
How it was run: as §1

Chain of UniProt P61923 (P61923 whole entry, looked up): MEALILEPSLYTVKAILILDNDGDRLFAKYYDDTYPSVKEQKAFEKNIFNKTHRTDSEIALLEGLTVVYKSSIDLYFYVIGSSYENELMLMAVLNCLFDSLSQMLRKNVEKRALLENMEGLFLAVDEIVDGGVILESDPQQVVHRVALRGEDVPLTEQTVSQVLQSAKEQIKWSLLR
Chain of UniProt Q96MX0 (Q96MX0 whole entry, looked up): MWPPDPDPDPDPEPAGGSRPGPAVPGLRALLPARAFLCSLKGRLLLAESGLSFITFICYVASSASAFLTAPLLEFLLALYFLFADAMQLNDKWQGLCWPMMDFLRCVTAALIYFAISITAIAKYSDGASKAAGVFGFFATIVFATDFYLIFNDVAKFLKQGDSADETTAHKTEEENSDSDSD
Chain of UniProt P09543 (P09543 whole entry, looked up): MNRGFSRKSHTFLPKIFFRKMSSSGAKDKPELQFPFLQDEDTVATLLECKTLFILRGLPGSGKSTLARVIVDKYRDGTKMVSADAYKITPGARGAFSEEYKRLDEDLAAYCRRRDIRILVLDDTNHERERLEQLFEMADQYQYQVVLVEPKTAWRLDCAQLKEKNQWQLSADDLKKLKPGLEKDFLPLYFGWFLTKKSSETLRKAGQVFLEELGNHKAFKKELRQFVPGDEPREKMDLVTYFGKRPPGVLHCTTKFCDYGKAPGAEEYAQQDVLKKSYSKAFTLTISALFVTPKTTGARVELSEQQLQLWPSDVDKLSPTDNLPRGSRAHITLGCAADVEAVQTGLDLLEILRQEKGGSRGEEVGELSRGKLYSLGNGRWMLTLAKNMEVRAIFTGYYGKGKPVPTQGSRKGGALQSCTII
Chain of UniProt Q96KA5 (Q96KA5 whole entry, looked up): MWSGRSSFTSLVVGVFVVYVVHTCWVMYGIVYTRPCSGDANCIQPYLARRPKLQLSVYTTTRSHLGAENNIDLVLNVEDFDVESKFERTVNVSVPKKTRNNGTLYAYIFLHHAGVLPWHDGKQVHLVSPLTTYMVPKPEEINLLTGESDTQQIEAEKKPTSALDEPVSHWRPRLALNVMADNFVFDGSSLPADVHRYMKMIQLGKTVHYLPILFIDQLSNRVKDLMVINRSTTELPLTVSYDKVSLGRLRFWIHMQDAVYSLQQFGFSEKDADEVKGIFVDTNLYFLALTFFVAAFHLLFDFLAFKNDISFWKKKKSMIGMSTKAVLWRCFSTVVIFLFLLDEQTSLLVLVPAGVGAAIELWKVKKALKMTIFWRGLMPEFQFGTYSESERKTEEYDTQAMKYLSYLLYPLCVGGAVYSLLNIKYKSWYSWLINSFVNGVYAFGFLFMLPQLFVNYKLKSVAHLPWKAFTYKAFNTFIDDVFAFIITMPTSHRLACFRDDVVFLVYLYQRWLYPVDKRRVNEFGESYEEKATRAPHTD
Chain of UniProt P26374 (P26374 whole entry, looked up): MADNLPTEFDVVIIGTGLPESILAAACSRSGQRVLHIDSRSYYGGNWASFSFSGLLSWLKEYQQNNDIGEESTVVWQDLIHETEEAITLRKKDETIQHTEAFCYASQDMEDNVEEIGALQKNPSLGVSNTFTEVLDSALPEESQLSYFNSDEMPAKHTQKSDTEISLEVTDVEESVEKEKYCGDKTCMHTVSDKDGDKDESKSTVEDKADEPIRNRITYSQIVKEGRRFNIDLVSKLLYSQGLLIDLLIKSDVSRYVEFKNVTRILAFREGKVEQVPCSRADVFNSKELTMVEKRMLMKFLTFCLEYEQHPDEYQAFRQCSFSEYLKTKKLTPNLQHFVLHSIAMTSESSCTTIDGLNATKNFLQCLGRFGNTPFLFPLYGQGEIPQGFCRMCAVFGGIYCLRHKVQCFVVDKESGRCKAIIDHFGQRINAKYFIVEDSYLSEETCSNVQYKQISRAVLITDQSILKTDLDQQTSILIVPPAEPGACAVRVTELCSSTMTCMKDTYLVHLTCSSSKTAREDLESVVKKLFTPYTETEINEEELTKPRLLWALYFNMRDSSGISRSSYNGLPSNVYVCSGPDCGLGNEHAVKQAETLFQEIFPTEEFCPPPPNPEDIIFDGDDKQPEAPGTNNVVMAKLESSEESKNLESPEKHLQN
Chain of UniProt Q14203 (Q14203 whole entry, looked up): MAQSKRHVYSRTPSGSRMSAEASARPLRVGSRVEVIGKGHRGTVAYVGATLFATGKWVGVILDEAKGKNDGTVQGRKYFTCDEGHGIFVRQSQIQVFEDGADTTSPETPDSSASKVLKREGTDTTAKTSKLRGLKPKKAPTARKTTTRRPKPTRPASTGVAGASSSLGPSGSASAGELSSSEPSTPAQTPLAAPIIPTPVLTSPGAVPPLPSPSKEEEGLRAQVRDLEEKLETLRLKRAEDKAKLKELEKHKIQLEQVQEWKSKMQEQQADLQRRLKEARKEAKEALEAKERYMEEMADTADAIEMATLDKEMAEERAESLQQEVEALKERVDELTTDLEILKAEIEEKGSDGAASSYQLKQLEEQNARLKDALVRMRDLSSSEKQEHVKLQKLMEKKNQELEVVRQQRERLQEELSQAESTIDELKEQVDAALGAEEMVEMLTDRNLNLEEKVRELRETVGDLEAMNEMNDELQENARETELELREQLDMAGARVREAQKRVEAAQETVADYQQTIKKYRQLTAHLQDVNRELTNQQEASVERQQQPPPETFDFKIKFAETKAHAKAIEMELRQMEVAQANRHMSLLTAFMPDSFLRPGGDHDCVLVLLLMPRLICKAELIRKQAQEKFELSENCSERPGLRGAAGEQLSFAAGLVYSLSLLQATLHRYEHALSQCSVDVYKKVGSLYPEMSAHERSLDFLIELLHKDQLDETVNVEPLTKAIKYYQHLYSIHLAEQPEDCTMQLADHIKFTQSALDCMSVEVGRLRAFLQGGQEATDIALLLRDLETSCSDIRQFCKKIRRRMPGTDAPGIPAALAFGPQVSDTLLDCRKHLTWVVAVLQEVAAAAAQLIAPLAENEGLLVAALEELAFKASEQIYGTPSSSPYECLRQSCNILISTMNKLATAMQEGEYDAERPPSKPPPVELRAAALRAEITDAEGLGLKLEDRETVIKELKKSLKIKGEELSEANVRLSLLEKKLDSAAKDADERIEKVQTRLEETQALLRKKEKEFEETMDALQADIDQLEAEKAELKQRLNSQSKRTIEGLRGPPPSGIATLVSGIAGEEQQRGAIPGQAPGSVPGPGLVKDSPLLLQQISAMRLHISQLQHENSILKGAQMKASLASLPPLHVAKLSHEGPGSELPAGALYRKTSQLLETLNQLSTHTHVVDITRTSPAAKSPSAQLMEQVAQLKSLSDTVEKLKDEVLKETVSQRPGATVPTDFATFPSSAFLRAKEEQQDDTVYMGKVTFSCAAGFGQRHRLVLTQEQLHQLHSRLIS
Chain of UniProt Q13217 (Q13217 whole entry, looked up): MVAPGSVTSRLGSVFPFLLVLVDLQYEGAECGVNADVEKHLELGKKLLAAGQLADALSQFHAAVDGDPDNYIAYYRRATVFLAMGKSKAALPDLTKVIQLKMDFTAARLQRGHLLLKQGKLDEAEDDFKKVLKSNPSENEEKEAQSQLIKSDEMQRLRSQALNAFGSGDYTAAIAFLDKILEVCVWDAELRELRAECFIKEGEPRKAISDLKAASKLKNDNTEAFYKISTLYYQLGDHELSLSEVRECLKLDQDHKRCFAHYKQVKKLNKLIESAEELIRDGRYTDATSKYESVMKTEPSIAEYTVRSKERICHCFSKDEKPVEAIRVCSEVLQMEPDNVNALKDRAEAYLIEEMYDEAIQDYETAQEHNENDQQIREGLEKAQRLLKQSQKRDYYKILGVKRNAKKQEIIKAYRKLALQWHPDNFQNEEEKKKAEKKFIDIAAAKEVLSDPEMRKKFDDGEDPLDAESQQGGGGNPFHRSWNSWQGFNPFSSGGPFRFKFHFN
Chain of UniProt P09622 (P09622 whole entry, looked up): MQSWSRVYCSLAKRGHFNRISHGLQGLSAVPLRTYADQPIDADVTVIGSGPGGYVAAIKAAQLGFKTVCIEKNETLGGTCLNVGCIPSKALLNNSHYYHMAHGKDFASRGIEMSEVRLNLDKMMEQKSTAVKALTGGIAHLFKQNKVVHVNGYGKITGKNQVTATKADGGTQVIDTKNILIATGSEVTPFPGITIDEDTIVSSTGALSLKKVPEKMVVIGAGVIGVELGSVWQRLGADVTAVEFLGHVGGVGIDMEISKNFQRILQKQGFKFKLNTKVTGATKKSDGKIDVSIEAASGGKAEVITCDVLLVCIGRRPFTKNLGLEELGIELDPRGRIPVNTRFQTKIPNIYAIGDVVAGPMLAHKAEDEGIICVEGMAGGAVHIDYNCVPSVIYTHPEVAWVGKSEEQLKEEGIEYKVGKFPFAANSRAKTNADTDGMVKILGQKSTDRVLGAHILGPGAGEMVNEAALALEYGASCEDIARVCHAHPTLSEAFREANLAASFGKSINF
Chain of UniProt Q6PJW8 (Q6PJW8 whole entry, looked up): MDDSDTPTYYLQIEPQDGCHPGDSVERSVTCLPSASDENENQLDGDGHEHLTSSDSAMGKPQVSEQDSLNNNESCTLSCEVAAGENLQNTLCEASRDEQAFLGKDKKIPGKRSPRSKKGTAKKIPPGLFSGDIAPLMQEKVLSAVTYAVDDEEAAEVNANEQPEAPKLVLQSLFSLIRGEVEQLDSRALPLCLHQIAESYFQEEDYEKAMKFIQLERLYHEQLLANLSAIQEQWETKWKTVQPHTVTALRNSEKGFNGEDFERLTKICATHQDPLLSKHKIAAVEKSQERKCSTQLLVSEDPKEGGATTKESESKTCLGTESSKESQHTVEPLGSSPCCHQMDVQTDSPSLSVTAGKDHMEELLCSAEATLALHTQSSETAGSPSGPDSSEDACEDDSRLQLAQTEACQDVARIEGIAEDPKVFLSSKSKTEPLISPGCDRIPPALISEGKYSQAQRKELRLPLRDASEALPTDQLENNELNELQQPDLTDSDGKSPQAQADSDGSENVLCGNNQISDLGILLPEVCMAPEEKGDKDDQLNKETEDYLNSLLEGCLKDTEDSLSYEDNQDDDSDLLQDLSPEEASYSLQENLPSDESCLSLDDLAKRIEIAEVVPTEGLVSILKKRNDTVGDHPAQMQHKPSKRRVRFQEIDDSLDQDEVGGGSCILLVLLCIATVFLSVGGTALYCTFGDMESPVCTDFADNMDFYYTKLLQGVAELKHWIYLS

| Target | log2 fold change (nilotinib) | log2 fold change [1] | log2 fold change (dasatinib) | log2 fold change [2] | log2 fold change [3] | log2 fold change (quisinostat) | log2 fold change (tipifarnib) | log2 fold change [4] | log2 fold change [5] | log2 fold change [6] |
| --- | --- | --- | --- | --- | --- | --- | --- | --- | --- | --- |
| DMXL1 (UniProt Q9Y485) | 0.03 | 0.006 | -0.017 | -0.005 | 0.025 | -0.009 | -0.015 | 0.01 | 0.014 | 0.034 |
| DCTN1 (UniProt Q14203) | 0.008 | -0.005 | -0.025 | 0.012 | 0.017 | 0.001 | -0.001 | 0.011 | 0.009 | -0.007 |
| CLPTM1L (UniProt Q96KA5) | 0.037 | -0.005 | 0.006 | 0 | -0.016 | 0.011 | -0.026 | 0.046 | 0.016 | -0.069 |
| COASY isoform 2 (UniProt Q13057) | -0.043 | -0.015 | -0.071 | -0.023 | 0.069 | -0.078 | 0.012 | 0.041 | -0.023 | -0.046 |
| CMTM3 (UniProt Q96MX0) | 0.07 | 0.048 | 0.05 | 0.144 | 0.015 | 0.023 | -0.111 | -0.115 | -0.055 | -0.026 |
| DCP2 (UniProt Q8IU60) | -0.065 | -0.051 | 0.009 | 0.032 | -0.018 | -0.094 | -0.012 | 0.014 | 0.03 | 0.024 |
| COPZ1 isoform 4 (UniProt P61923) | 0.012 | 0 | 0.015 | 0.088 | 0.023 | 0.289 | 0.002 | -0.029 | -0.103 | 0.037 |
| DDB2 (UniProt Q92466) | -0.027 | -0.024 | -0.033 | -0.044 | 0.02 | 0.028 | 0.026 | 0.021 | 0.006 | -0.003 |
| CNP (UniProt P09543) | 0.033 | 0.023 | -0.047 | -0.007 | 0.003 | -0.028 | -0.055 | -0.009 | -0.007 | -0.009 |
| DNAJC3 (UniProt Q13217) | 0.029 | -0.019 | 0.074 | 0.008 | 0.023 | 0.11 | -0.085 | -0.055 | 0.012 | 0.005 |
| DLD (UniProt P09622) | 0.02 | 0.001 | 0.003 | 0.011 | -0.022 | -0.014 | 0.003 | -0.015 | -0.009 | 0.005 |
| CTNND1 isoform 3 (UniProt O60716) | -0.027 | -0.02 | 0.006 | -0.017 | 0.009 | -0.065 | -0.06 | 0.027 | 0.065 | -0.065 |
| CNOT2 (UniProt Q9NZN8) | 0.013 | -0.011 | -0.024 | 0.009 | -0.018 | -0.026 | -0.074 | 0.024 | 0.02 | -0.001 |
| CTPS2 (UniProt Q9NRF8) | -0.005 | 0.006 | -0.035 | -0.002 | 0.01 | 0.029 | 0.003 | 0.001 | -0.003 | 0.012 |
| CKS1B (UniProt P61024) | -0.03 | 0.04 | 0.065 | -0.066 | 0.011 | 0.069 | 0.106 | -0.051 | 0 | 0.11 |
| CHEK1 (UniProt O14757) | -0.011 | -0.158 | 0.02 | -0.048 | -0.007 | -0.032 | 0.016 | 0.242 (active) | 0.003 | -0.042 |
| DPM1 (UniProt O60762) | 0.013 | 0.019 | 0.028 | -0.014 | 0.044 | 0.057 | 0.03 | 0.038 | 0.019 | -0.057 |
| DCUN1D4 isoform 3 (UniProt Q92564) | 0.023 | -0.007 | -0.062 | -0.009 | -0.046 | 0.066 | 0.017 | -0.019 | -0.036 | -0.043 |
| CYCS (UniProt P99999) | 0.014 | -0.038 | 0.001 | 0.008 | -0.037 | 0.035 | 0.015 | -0.003 | -0.015 | 0.022 |
| CTPS1 (UniProt P17812) | 0.009 | -0.005 | -0.058 | 0.011 | 0.026 | -0.019 | -0.015 | 0.028 | 0.002 | -0.004 |
| CKM (UniProt P06732) | 0.033 | 0 | -0.056 | 0.062 | -0.093 | -0.175 | -0.072 | 0.068 | -0.025 | 0.007 |
| CHML (UniProt P26374) | -0.001 | 0.013 | 0.035 | -0.011 | -0.001 | 0 | -0.031 | -0.015 | -0.008 | 0.002 |
| COG4 (UniProt Q9H9E3) | -0.038 | -0.01 | -0.093 | 0.008 | 0.048 | -0.047 | 0.006 | 0.004 | 0.001 | 0.055 |
| CKAP5 (UniProt Q14008) | 0 | 0.002 | -0.024 | -0.005 | 0.026 | -0.03 | -0.028 | 0.021 | 0.01 | 0.006 |
| CKAP2 (UniProt Q8WWK9) | 0.075 | 0.07 | 0.004 | 0.036 | -0.014 | -0.098 | -0.053 | -0.015 | -0.049 | -0.023 |
| CHUK (UniProt O15111) | -0.029 | 0.015 | -0.091 | 0.035 | 0.059 | -0.131 | -0.015 | 0.078 | -0.006 | -0.116 |
| CNST (UniProt Q6PJW8) | 0.125 | 0.029 | 0.023 | -0.123 | 0 | -0.005 | 0.054 | -0.002 | 0 | 0.041 |
| CPT1A (UniProt P50416) | -0.012 | 0.049 | 0.015 | -0.022 | 0.008 | 0.308 (active) | 0.056 | -0.09 | -0.028 | -0.038 |
| CTNNBL1 (UniProt Q8WYA6) | -0.034 | 0.02 | 0.025 | -0.013 | -0.065 | -0.008 | -0.019 | 0.02 | 0.011 | -0.138 |
| CXXC1 isoform 2 (UniProt Q9P0U4) | 0.032 | 0.029 | -0.504 | 0.026 | -0.191 | -0.159 | -0.039 | -0.013 | -0.021 | 0.082 |
